For experiment [1], the target named is human CYP2B6, CYP2B6 (gene 1555) (UniProt P20813). Put plainly: NVS_ADME_hCYP2B6: NovaScreen (NVS) CYP450-related Enzyme Activity (ADME) Assay for human CYP2B6 (AID 2283101). The gist of the method:
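Fluorescence-based enzyme activity of recombinant human CYP2B6, measured 1 h post-dose against acetonitrile vehicle baseline. Screened at a single concentration of 10 uM in duplicate before concentration-response follow-up.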

Experiment [2] deals with Cytochrome P450 2C18 (Homo sapiens) (UniProt P33260). Put plainly: NVS_ADME_hCYP2C18: NovaScreen (NVS) CYP450-related Enzyme Activity (ADME) Assay for human CYP2C18 (AID 2283103; active means hit-call score of the fitted dose curve at least 0.9, where 1 is the maximum; inactive means score below 0.9). The procedure, abridged: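 Cell-free recombinant human CYP2C18 with fluorogenic substrate; fluorescence intensity read 0.5 h after dosing. Single-point screen at 10 uM in duplicate, then concentration-response up to 20 uM; loss of signal fitted against acetonitrile baseline.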

Experiment [3] concerns the target human CYP2J2, CYP2J2 (gene 1573) (UniProt P51589). Put plainly: NVS_ADME_hCYP2J2: NovaScreen (NVS) CYP450-related Enzyme Activity (ADME) Assay for human CYP2J2 (AID 2283106). The gist of the method: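 Cell-free assay of recombinant CYP2J2 with a fluorogenic substrate, read 1 h after dosing; loss of signal versus acetonitrile. Primary screen at 10 uM in duplicate, then concentration-response up to 20 uM for chemicals passing threshold (e.g., 30% inhibition).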

Experiment [4] has as its target human CYP2D6, CYP2D6 (gene 1565) (UniProt P10635). The experiment in a line: NVS_ADME_hCYP2D6: NovaScreen (NVS) CYP450-related Enzyme Activity (ADME) Assay for human CYP2D6 (AID 2283107). The procedure, abridged: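 Compounds were first tested in duplicate at 10 uM against recombinant enzyme produced in insect cells, with substrate turnover measured by fluorescence after 1 hour. Decreased signal, referenced to acetonitrile vehicle, was taken as reduced enzyme activity. Active chemicals went on to concentration-response testing.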

Experiment [5] concerns the target human CYP2C9, CYP2C9 (gene 1559) (UniProt P11712). The experiment in a line: NVS_ADME_hCYP2C9: NovaScreen (NVS) CYP450-related Enzyme Activity (ADME) Assay for human CYP2C9 (AID 2283108). The procedure, abridged: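 Cell-free assay of recombinant human CYP2C9 produced in Sf9 cells, with enzyme activity read by fluorescence intensity 0.75 h after compound addition. Loss of signal versus an acetonitrile negative control indicates inhibition. Primary screen used 10 uM in duplicate; actives were retested in concentration series.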

In experiment [6] the target is Cytochrome P450 2C19 (Homo sapiens) (UniProt P33261). The experiment in a line: NVS_ADME_hCYP2C19: NovaScreen (NVS) CYP450-related Enzyme Activity (ADME) Assay for human CYP2C19 (AID 2283113).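 Further: potency for inhibition seen as loss of fluorescent signal.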 The gist of the method:
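Chemicals first screened in duplicate at 10 uM against recombinant human enzyme produced in insect cells; confirmed actives then run as concentration series. Fluorogenic substrate turnover read by fluorescence after 1 h, normalised to acetonitrile.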

Experiment [7] addresses rat CYP2A1, Cyp2a1 (gene 24894) (UniProt P11711). Put plainly: NVS_ADME_rCYP2A1: NovaScreen (NVS) CYP450-related Enzyme Activity (ADME) Assay for rat CYP2A1 (AID 2283114; active means hit-call score of the fitted dose curve at least 0.9, where 1 is the maximum; inactive means score below 0.9). The procedure, abridged:
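Recombinant rat CYP2A1, cell-free, fluorogenic substrate turnover read by fluorescence intensity 0.75 h after dosing. Primary screen at 10 uM in duplicate; actives rerun as concentration-response up to 20 uM; loss of signal versus acetonitrile control.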

Experiment [8] concerns the target rat CYP2A2, Cyp2a2 (gene 24895) (UniProt P15149). Put plainly: NVS_ADME_rCYP2A2: NovaScreen (NVS) CYP450-related Enzyme Activity (ADME) Assay for rat CYP2A2 (AID 2283116). The gist of the method:
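Cell-free recombinant rat CYP2A2 activity with fluorogenic substrate, fluorescence read 0.2 h after dosing. Chemicals screened at 10 uM in duplicate, hits then run in concentration-response up to 20 uM; signal loss versus acetonitrile baseline.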

Another experiment deals with rat CYP2B1, gene 24300. Put plainly: NVS_ADME_rCYP2B1: NovaScreen (NVS) CYP450-related Enzyme Activity (ADME) Assay for rat CYP2B1 (AID 2283117). The procedure, abridged:
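Recombinant rat CYP2B1 with fluorogenic substrate, read at 0.75 h. Primary screen in duplicate at 10 uM; compounds meeting threshold (e.g., 30% inhibition) re-run in concentration-response up to 20 uM. Fitted against acetonitrile control.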

The target in experiment [9] is rat CYP2C11, Cyp2c11 (gene 29277) (UniProt P08683). The experiment in a line: NVS_ADME_rCYP2C11: NovaScreen (NVS) CYP450-related Enzyme Activity (ADME) Assay for rat CYP2C11 (AID 2283118). The procedure, abridged:
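Cell-free recombinant rat enzyme with fluorescent substrate; readout 0.33 h after dosing, loss of signal versus acetonitrile control. Initial duplicate single-point at 10 uM; actives rerun in concentration series.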

The target of experiment [10] is rat CYP2C12, Cyp2c12 (gene 25011) (UniProt P11510). Put plainly: NVS_ADME_rCYP2C12: NovaScreen (NVS) CYP450-related Enzyme Activity (ADME) Assay for rat CYP2C12 (AID 2283119). The gist of the method:
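Cell-free recombinant rat CYP2C12 activity read by fluorescence 0.5 h after dosing; loss of signal versus acetonitrile control. Primary screen in duplicate at 10 uM; actives then run in concentration-response format.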

In experiment [11] the target is rat CYP2C13, Cyp2c13 (gene 171521) (UniProt P20814). Put plainly: NVS_ADME_rCYP2C13: NovaScreen (NVS) CYP450-related Enzyme Activity (ADME) Assay for rat CYP2C13 (AID 2283121). The procedure, abridged:
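Recombinant rat CYP2C13 with fluorogenic substrate, 0.75 h cell-free incubation; primary screen in duplicate at 10 uM, actives followed in concentration series. Fluorescence loss relative to acetonitrile control indicates inhibition.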

Experiment [12] deals with rat CYP2D1, Cyp2d1 (gene 266684) (UniProt P10633). The experiment in a line: NVS_ADME_rCYP2D1: NovaScreen (NVS) CYP450-related Enzyme Activity (ADME) Assay for rat CYP2D1 (AID 2283122). The procedure, abridged:
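Cell-free fluorescence enzyme-activity assay on extracted rat CYP2D1 protein, read 0.75 h after dosing. Primary screen in duplicate at 10 uM; qualifying chemicals then run in concentration-response to 20 uM max, loss-of-signal versus acetonitrile baseline.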

The target of experiment [13] is rat CYP2D2, Cyp2d26 (gene 25053) (UniProt P10634). Put plainly: NVS_ADME_rCYP2D2: NovaScreen (NVS) CYP450-related Enzyme Activity (ADME) Assay for rat CYP2D2 (AID 2283124). The procedure, abridged:
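Recombinant rat CYP2D2 in a cell-free fluorogenic activity assay, fluorescence read 0.75 h after dosing. Primary screen in duplicate at 10 uM; actives re-run singly in concentration-response to 20 uM, relative to acetonitrile.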

Another experiment deals with rat CYP3A1, gene 25642. Put plainly: NVS_ADME_rCYP3A1: NovaScreen (NVS) CYP450-related Enzyme Activity (ADME) Assay for rat CYP3A1 (AID 2283126). The gist of the method:
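Cell-free recombinant CYP assay with fluorescent substrate, read 0.5 h after dosing. Screened at 10 uM in duplicate, hits at up to 20 uM in concentration-response; loss of signal versus acetonitrile baseline.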

The target in experiment [14] is human CYP1A2, CYP1A2 (gene 1544) (UniProt P05177). Put plainly: NVS_ADME_hCYP1A2: NovaScreen (NVS) CYP450-related Enzyme Activity (ADME) Assay for human CYP1A2 (AID 2283102).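 Further: potency for inhibition since loss of fluorescence marks reduced CYP1A2 activity.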 The procedure, abridged: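 Compounds were tested at 10 uM in duplicate against recombinant CYP1A2 produced in insect cells. Enzyme activity was measured by fluorescence 0.5 h after dosing, with loss of signal versus acetonitrile control. Active compounds were re-tested in concentration series.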
Chain of human CYP1A2, CYP1A2 (gene 1544) (P05177 whole entry, looked up): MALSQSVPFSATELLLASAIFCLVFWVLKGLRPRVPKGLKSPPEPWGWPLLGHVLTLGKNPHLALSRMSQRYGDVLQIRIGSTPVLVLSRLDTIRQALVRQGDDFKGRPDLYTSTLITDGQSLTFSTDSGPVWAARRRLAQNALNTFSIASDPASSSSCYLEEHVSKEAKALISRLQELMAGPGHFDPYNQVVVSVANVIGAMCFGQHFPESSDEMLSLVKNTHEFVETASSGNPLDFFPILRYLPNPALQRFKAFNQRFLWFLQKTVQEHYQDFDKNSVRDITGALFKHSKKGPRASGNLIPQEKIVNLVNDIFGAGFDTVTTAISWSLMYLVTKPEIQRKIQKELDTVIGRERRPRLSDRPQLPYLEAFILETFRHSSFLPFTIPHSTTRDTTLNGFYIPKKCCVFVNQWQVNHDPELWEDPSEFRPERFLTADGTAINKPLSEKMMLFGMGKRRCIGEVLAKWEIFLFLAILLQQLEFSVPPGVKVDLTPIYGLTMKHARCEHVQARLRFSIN

Experiment [15] addresses Cytochrome P450 3A4 (Homo sapiens) (UniProt P08684). The experiment in a line: NVS_ADME_hCYP3A4: NovaScreen (NVS) CYP450-related Enzyme Activity (ADME) Assay for human CYP3A4 (AID 2283110). The procedure, abridged:
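Cell-free assay using insect-cell-expressed human CYP3A4 with a fluorogenic substrate; fluorescence intensity was read 0.33 hour after dosing. Loss of signal relative to acetonitrile vehicle indicated inhibition. Primary single-concentration screen at 10 uM, in duplicate, then concentration series.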

In experiment [16] the target is rat CYP1A2, Cyp1a2 (gene 24297) (UniProt P04799). Put plainly: NVS_ADME_rCYP1A2: NovaScreen (NVS) CYP450-related Enzyme Activity (ADME) Assay for rat CYP1A2 (AID 2283115). The gist of the method: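 Cell-free recombinant rat enzyme with fluorogenic substrate, read by fluorescence intensity 1 hour after dosing. Loss of signal versus acetonitrile negative control; primary screen at 10 uM in duplicate, actives followed in concentration series.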

For experiment [17], the target named is human CYP2C8, CYP2C8 (gene 1558) (UniProt P10632). The experiment in a line: NVS_ADME_hCYP2C8: NovaScreen (NVS) CYP450-related Enzyme Activity (ADME) Assay for human CYP2C8 (AID 2283104; active means hit-call score of the fitted dose curve at least 0.9, where 1 is the maximum; inactive means score below 0.9). The gist of the method: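 Recombinant human CYP2C8 with fluorogenic substrate, 0.5 h, fluorescence intensity; signal loss fitted versus acetonitrile. Screened in duplicate at 10 uM, then actives run in concentration-response up to 20 uM.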

Structures are written as SMILES. Inconclusive results are not listed. Active and inactive are the calls of the source. How the source made its calls, unless noted: active means hit-call score of the fitted dose curve at least 0.9, where 1 is the maximum; inconclusive means response in the unintended direction; inactive means score below 0.9.

Chain of human CYP2B6, CYP2B6 (gene 1555) (P20813 whole entry, looked up): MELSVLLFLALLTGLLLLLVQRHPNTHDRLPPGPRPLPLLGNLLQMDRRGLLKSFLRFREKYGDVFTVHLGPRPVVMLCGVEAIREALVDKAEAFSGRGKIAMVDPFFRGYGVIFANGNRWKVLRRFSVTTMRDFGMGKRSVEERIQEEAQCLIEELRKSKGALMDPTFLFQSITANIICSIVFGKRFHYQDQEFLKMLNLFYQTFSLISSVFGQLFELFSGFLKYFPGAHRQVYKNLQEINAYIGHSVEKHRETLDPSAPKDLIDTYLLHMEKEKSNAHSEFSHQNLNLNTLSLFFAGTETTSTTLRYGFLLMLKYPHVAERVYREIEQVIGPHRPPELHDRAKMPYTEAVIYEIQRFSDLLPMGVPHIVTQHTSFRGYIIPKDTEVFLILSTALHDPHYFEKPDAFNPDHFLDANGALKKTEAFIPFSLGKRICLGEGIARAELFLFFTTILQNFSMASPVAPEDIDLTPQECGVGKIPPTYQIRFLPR
Chain of human CYP2D6, CYP2D6 (gene 1565) (P10635 whole entry, looked up): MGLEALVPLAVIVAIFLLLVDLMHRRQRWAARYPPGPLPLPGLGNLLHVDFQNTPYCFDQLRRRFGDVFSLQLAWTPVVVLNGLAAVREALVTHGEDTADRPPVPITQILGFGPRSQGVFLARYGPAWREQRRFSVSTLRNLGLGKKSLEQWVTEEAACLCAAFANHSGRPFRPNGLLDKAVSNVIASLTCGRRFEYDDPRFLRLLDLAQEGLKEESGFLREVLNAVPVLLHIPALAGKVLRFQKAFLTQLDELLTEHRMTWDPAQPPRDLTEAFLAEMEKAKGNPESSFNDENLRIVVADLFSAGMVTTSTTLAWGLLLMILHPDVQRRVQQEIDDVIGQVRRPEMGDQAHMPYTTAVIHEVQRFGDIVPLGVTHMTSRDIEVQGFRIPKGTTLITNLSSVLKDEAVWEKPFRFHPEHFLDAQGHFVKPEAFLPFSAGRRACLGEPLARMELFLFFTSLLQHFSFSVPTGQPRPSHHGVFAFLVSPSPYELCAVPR
Chain of rat CYP2C12, Cyp2c12 (gene 25011) (P11510 whole entry, looked up): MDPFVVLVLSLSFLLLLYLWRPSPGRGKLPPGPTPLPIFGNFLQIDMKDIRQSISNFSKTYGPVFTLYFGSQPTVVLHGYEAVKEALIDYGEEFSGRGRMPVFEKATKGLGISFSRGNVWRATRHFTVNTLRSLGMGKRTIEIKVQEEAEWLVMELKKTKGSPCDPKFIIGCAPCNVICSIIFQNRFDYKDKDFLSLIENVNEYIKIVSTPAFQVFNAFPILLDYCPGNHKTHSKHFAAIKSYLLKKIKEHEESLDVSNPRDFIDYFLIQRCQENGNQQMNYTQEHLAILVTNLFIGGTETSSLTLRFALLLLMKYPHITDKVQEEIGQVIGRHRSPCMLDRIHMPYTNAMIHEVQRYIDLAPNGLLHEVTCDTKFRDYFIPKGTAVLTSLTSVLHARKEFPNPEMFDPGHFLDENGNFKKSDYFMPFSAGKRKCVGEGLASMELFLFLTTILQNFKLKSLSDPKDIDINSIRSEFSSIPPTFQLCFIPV
Chain of human CYP2C9, CYP2C9 (gene 1559) (P11712 whole entry, looked up): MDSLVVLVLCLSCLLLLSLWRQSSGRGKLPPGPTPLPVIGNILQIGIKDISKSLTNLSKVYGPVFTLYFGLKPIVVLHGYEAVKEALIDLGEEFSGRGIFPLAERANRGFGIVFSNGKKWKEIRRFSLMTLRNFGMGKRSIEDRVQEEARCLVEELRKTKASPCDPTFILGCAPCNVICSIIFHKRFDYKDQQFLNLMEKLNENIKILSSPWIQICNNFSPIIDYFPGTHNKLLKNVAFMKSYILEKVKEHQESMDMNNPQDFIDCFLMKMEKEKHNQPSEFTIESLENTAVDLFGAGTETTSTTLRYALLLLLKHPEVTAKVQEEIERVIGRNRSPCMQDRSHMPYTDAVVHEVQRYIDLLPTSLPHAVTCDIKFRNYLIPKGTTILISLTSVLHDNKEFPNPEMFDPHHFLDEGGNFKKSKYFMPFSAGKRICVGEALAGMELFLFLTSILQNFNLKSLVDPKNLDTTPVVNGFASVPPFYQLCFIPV
Chain of rat CYP2A2, Cyp2a2 (gene 24895) (P15149 whole entry, looked up): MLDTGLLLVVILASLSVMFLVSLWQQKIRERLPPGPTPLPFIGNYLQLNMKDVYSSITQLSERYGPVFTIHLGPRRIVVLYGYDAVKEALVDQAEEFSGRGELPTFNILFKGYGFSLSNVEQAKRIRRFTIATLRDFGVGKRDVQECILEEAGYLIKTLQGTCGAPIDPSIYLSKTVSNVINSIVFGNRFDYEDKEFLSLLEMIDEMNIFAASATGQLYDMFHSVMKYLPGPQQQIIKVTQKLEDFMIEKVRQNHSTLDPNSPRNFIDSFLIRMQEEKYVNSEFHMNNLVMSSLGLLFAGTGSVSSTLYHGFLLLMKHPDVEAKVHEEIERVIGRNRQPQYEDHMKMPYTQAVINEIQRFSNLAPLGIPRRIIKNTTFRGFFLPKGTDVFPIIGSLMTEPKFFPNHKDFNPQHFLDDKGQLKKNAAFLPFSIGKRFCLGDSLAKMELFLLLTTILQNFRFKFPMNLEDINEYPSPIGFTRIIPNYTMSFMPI
Chain of rat CYP2C11, Cyp2c11 (gene 29277) (P08683 whole entry, looked up): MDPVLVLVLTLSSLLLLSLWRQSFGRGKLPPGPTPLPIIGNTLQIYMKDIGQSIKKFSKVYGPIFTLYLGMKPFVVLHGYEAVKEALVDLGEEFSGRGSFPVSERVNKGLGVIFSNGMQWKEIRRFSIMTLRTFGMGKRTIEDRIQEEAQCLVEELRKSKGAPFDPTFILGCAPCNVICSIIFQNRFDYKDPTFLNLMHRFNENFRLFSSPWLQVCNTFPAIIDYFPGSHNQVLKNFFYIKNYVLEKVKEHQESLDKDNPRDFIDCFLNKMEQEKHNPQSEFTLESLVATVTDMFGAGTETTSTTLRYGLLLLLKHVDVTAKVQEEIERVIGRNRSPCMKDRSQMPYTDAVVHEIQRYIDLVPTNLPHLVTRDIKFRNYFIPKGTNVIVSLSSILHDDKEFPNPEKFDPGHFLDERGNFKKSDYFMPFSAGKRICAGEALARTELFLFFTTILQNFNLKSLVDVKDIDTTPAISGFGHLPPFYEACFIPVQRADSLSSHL
Chain of rat CYP2C13, Cyp2c13 (gene 171521) (P20814 whole entry, looked up): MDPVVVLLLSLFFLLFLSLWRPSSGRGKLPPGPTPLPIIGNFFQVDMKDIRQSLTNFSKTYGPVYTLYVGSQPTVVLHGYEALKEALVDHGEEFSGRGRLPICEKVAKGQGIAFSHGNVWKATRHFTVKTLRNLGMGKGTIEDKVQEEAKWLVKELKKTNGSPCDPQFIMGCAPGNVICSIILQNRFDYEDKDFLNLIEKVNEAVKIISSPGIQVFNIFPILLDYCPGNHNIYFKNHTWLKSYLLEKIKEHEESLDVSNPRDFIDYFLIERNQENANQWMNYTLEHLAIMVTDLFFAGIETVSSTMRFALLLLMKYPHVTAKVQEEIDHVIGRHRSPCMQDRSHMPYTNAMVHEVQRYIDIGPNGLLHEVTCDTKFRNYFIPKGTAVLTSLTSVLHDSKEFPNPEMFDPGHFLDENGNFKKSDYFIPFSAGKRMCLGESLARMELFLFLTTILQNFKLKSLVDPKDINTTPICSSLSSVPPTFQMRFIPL
Chain of human CYP2J2, CYP2J2 (gene 1573) (P51589 whole entry, looked up): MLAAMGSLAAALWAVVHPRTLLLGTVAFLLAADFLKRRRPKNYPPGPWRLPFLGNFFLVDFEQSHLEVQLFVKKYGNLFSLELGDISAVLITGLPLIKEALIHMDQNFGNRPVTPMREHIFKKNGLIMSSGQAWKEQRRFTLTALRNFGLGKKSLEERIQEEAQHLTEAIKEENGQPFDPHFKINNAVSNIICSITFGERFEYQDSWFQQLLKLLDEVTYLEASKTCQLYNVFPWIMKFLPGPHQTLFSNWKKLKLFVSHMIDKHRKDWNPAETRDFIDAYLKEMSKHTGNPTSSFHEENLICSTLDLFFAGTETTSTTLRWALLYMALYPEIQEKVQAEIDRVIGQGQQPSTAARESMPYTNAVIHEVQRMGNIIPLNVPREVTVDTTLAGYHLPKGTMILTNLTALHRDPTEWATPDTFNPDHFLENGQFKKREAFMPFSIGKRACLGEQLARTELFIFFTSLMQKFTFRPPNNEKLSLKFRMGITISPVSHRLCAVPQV
Chain of rat CYP2D2, Cyp2d26 (gene 25053) (P10634 whole entry, looked up): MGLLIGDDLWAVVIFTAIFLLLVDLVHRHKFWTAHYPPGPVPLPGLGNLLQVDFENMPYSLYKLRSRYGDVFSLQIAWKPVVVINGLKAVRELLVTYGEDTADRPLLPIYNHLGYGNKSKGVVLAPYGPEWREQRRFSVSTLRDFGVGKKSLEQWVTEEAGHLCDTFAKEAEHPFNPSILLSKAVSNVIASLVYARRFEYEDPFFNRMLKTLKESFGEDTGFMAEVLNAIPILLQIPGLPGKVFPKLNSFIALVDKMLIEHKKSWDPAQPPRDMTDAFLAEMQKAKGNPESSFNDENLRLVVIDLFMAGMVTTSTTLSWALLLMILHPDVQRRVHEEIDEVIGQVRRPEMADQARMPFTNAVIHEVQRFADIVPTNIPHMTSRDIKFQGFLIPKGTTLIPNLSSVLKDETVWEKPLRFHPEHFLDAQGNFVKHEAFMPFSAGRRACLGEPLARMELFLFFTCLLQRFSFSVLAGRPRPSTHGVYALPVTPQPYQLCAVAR

Turning to `CCCCC(C#N)(Cn1cncn1)c1ccc(Cl)cc1` (stereo not drawn), the half-maximal activity concentration (AC50) (as a rule, the concentration giving half of the maximal activity seen) was 6.49 µM (active) in experiment [1]; 2.25 µM (active) in [2]; 8.72 µM (active) in experiment [5]; 0.634 µM (active) in experiment [6]; 0.563 µM (active) in experiment [7]; 0.238 µM (active) in experiment [8]. Besides, the concentration at half-maximal activity (AC50) with rat CYP2B1, gene 24300 is 1.64 µM (active); in experiment [9], 2.39 µM (active); in experiment [10] it was 4.51 µM (active); in experiment [11] it was 4.37 µM (active); in [12], 8.64 µM (active); in experiment [13], 6.44 µM (active). Besides, the half-maximal activity concentration (AC50) in the experiment with rat CYP3A1, gene 25642 is 3.82 µM (active). Also, the call in [3] and in experiment [4] was inactive.
As for `O=C1C2CC=CCC2C(=O)N1SC(Cl)(Cl)Cl` (stereo not drawn), the concentration at half-maximal activity (AC50) is 6.89 µM (active) in experiment [14], 10 µM (active) in [5] and 16 µM (active) in experiment [6]. Besides, in experiment [10], the compound was classed as inactive.
Consider `COCc1cnc(C2=NC(C)(C(C)C)C(=O)N2)c(C(=O)O)c1` (stereo not drawn), for which, in [3], the AC50 is 3.83 µM (active).
As to `CCCCOCN(C(=O)CCl)c1c(CC)cccc1CC`, the AC50 is 8.94 µM (active) in [1]; 6.71 µM (active) in [2]; 5.52 µM (active) in [5]; 9.74 µM (active) in [15]; 1.28 µM (active) in [6]; 10 µM (active) in experiment [11]. Moreover, the AC50 in experiment [13] is 3.35 µM (active); with rat CYP3A1, gene 25642 it was 10 µM (active).
In the case of `CCNP(=S)(OC)O/C(C)=C/C(=O)OC(C)C` (stereo not drawn), the AC50 in experiment [1] is 0.723 µM (active); in [14], 5.76 µM (active); in experiment [2] it was 2.63 µM (active); in experiment [3] it was 1.33 µM (active); in experiment [4] it was 7.62 µM (active); in experiment [5], 1.79 µM (active). Also, the AC50 in [6] is 0.107 µM (active); in experiment [8], 6.86 µM (active); in the experiment on rat CYP2B1, gene 24300 it was 1.45 µM (active); in [9] it was 1.24 µM (active); in experiment [10], 10 µM (active); in experiment [11], 7.31 µM (active). Besides, the AC50 in experiment [13] was 5.41 µM (active); in the experiment with rat CYP3A1, gene 25642 it was 1.93 µM (active).
Consider `CC(C)NC(=O)N1CC(=O)N(c2cc(Cl)cc(Cl)c2)C1=O`, for which the half-maximal activity concentration (AC50) in experiment [14] is 5.75 µM (active); in experiment [5], 4.01 µM (active); in experiment [6], 2.06 µM (active); with rat CYP3A1, gene 25642, 2.27 µM (active). Besides, the call in [2] and in experiment [16] was inactive.
For the compound `COP(=S)(OC)SCn1nnc2ccccc2c1=O`, the AC50 in experiment [1] is 0.302 µM (active); in experiment [14], 2.79 µM (active); in experiment [2], 1.93 µM (active); in experiment [17], 6.73 µM (active); in experiment [3], 1.87 µM (active); in [4], 4.19 µM (active). In addition, the concentration at half-maximal activity (AC50) in experiment [5] was 5.2 µM (active); in [6], 0.257 µM (active); in experiment [7] it was 3.24 µM (active); in experiment [8], 5.47 µM (active); in the experiment with rat CYP2B1, gene 24300, 3.35 µM (active); in [9] it was 0.419 µM (active). Also, the AC50 is 3.03 µM (active) in [11]; 6.92 µM (active) in experiment [12]; 7.04 µM (active) in [13]; 3.02 µM (active) in the experiment with rat CYP3A1, gene 25642.
As for `CCOP(=S)(OCC)Oc1nc(Cl)n(C(C)C)n1`, the AC50 in [1] was 1 µM (active); in experiment [6] it was 0.317 µM (active); in experiment [13], 5.76 µM (active); in the experiment on rat CYP3A1, gene 25642, 3.46 µM (active).

Source of the values: PubChem BioAssay (EPA / NIEHS).
